Measured values reported in paper PMC7819943, “Rice protein-binding microarrays: a tool to detect cis-acting elements near promoter regions in rice”.
Whole data set: some 68,000 sequences, median “fluorescence intensity (a.u.)” near 9,100, cut for the highest 2% near 16,000. The full list was thinned out, with the highest values kept by preference.

target: OsWRKY34 (Oryza sativa, UniProt Q0JBA9 1-250); assay: protein-binding microarray (RPBM); PBS, 2% BSA, 51.3 ng/ul salmon testes DNA, 50 uM zinc acetate, 200 nM TF, 25 C, 1 h; high values mean tight binding; conditions: protein: recombinant; tags: N-terminal polyhistidine and DsRed monomer fusion (pET32a); label: CyDye5-dUTP incorporated in the synthesized complementary strand; 3' TTTTT single-stranded linker to array surface; dsDNA, one strand shown
Sequence (Q0JBA9 entry or part of it): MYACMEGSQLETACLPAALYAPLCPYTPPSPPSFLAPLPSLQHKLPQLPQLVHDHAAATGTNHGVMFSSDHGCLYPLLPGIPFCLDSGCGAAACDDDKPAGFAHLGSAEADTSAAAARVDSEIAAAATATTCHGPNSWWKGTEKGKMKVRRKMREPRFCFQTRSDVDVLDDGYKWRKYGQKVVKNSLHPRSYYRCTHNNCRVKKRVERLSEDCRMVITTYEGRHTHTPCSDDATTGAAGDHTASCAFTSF
Method in brief: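 Per-feature fluorescence intensity (arbitrary units), read on an Axon 4000B scanner, is the binding signal. Transcription factors carrying an N-terminal polyhistidine tag and DsRed fusion were expressed in E. coli BL21-CodonPlus and purified on Ni–NTA. A custom Agilent array, made double-stranded by primer extension with Cy5-dUTP and blocked with 2% BSA, was incubated with 200 nM protein in PBS, 2% BSA, salmon testes DNA and 50 µM zinc acetate at 25 °C for 1 h and then washed.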

Sequence | binding signal
CCGCATTTTAATGTATGACGTCATTGACTTTTCGATCAACCGGAGTCACCTAGTGCAG | 10200 fluorescence intensity (a.u.)
ACCTTTGCTCACGATCCCAATGGCTTTAATTATGTACCACCGGAGTCACCTAGTGCAG | 8830 fluorescence intensity (a.u.)
CGCCGAGGGGAGGGGAGGGGAGGTTGCCATTGTTGTCCATCGGAGTCACCTAGTGCAG | 22000 fluorescence intensity (a.u.)
CGGCGGGTGGGGCGGTGGCGGTGAGGGATGCGGTGGTGGCCGGAGTCACCTAGTGCAG | 10700 fluorescence intensity (a.u.)
TATTTTAGTGCAAGGGGCGGGCGGGCGCGGTAGAAGTCAACGGAGTCACCTAGTGCAG | 18200 fluorescence intensity (a.u.)
GAACTTATTTTACTGCAATTGTTTGCATCACTTATTCTAACGGAGTCACCTAGTGCAG | 9570 fluorescence intensity (a.u.)
GGAGAGGAGCGGGCGGGTTGGTGTTGGGAAGGGAGGGATGCGGAGTCACCTAGTGCAG | 18200 fluorescence intensity (a.u.)
AAAAACTGGGCCAGCTTTTTGTTTTTTTTACCACCCACAGCGGAGTCACCTAGTGCAG | 9010 fluorescence intensity (a.u.)
TTCATGTCAGAATCCTATGTTTTTCCTATTCCTTTGTTTTCGGAGTCACCTAGTGCAG | 11000 fluorescence intensity (a.u.)
AATATGTACTACTTCCGTTTCAGGTTATAAGACTTTCTAGCGGAGTCACCTAGTGCAG | 8400 fluorescence intensity (a.u.)
TCGTTCTTGGCTGGGTTTGGTTTGGTTTGGTTTGGTCTCGCGGAGTCACCTAGTGCAG | 45500 fluorescence intensity (a.u.)
ATATATATATATATATATATATAGAGAGAGAGAGAGAGACCGGAGTCACCTAGTGCAG | 8980 fluorescence intensity (a.u.)
CATATGTATGAGGGTATCTTTGTTTTGGCTTTGGTCCCTTCGGAGTCACCTAGTGCAG | 10200 fluorescence intensity (a.u.)
GGCGCTTTATTCAATTGGTCCGCTCTCGGTCTCCTGCACGCGGAGTCACCTAGTGCAG | 8270 fluorescence intensity (a.u.)
CGATTATTTCACTAGAGGCAACCATACTGCTACCAAATCCCGGAGTCACCTAGTGCAG | 10200 fluorescence intensity (a.u.)
TACATCATCTAGTGTTGCAGCAGCAGTGTGTGTAAGAGGACGGAGTCACCTAGTGCAG | 28500 fluorescence intensity (a.u.)
TTTTTGGTGGGGTAGAGTTGTATTTGGTTTGAGGCCAATTCGGAGTCACCTAGTGCAG | 9480 fluorescence intensity (a.u.)
GTGGGGATTGGGTAGGAGAAGGAGTGGGGAATTAGGTTAGCGGAGTCACCTAGTGCAG | 12200 fluorescence intensity (a.u.)
AAATGTATTTATTTTTTTTCTACTCCCTCCGCCCCTTAATCGGAGTCACCTAGTGCAG | 8590 fluorescence intensity (a.u.)
GGATTTCCTGGGCGGGCGGGGCGCGGATAAGGGGTGTGTGCGGAGTCACCTAGTGCAG | 17000 fluorescence intensity (a.u.)
CTGTTGACTATCCATGCCATTTTTACCGATTAGTCTATCTCGGAGTCACCTAGTGCAG | 13800 fluorescence intensity (a.u.)
GACACATCTTAGTTTCATGAATTTGCACAAGAATTGCATGCGGAGTCACCTAGTGCAG | 10800 fluorescence intensity (a.u.)
AATTCCCAAAATATACAGTTTTTGTTATTCAGATGTTTACCGGAGTCACCTAGTGCAG | 8130 fluorescence intensity (a.u.)

Sequence | binding signal
ATTTTGATTTTTGCAATCACCACCCCGCGCGGCGCAAACACGGAGTCACCTAGTGCAG | 8880 fluorescence intensity (a.u.)
TGGTTTGGTTTGGTTCTTTGTTGTTGCTGCCGCTGCCGCGCGGAGTCACCTAGTGCAG | 31400 fluorescence intensity (a.u.)
GCCTTCTCCATCTCTCTGCTTCTTTTGTTTGTTTTTCTTTCGGAGTCACCTAGTGCAG | 13000 fluorescence intensity (a.u.)
GCTCTGAATTTTATTTTTTCCGCTTCTTGATTTCTTCGTTCGGAGTCACCTAGTGCAG | 9450 fluorescence intensity (a.u.)
GTTTTAATAATGTGTTTGTTTTGGGTTAAAAACCATACTACGGAGTCACCTAGTGCAG | 8340 fluorescence intensity (a.u.)
TGGGACTTTATTTGCACTGGTTTTGGGAGTTGAGGGACACCGGAGTCACCTAGTGCAG | 8550 fluorescence intensity (a.u.)
TGTGGGTTGGAGGGAGGAGGGGATTGAAGGGTTGTTAATTCGGAGTCACCTAGTGCAG | 14900 fluorescence intensity (a.u.)
ATCGGCGCCGTCGACCGCGACCACCCTGCCGCCGAGCGCCCGGAGTCACCTAGTGCAG | 10300 fluorescence intensity (a.u.)
TCATCTTGCTTTCCCCTTCTTCGCCCACGCGGCCGCGGCCCGGAGTCACCTAGTGCAG | 8620 fluorescence intensity (a.u.)
TTGTCAGTTTTCTCTAAACCACAGTAATTAGTCAGTTTCACGGAGTCACCTAGTGCAG | 8420 fluorescence intensity (a.u.)
TCCCTCCGTTTTTTAATAGATGATGCCGTTGACTTTTTCTCGGAGTCACCTAGTGCAG | 19300 fluorescence intensity (a.u.)
ACCTAGATCCACCTCGTTAGTTTATTTTGTGAGAGTGCTCCGGAGTCACCTAGTGCAG | 9140 fluorescence intensity (a.u.)
TCTTTTGCTTCTGTTCTGCACCGGTCTCTCTGATGGATGTCGGAGTCACCTAGTGCAG | 9680 fluorescence intensity (a.u.)
GTATGCCATTCGCCCAAGATGCTTTTGCTTCGCATGGACCCGGAGTCACCTAGTGCAG | 8540 fluorescence intensity (a.u.)
TGTTCTGTGAGAATAGTTTCGTCCGTCTTGTTTTCTCCTGCGGAGTCACCTAGTGCAG | 8470 fluorescence intensity (a.u.)
CTGGTCAGAGTCCCCAACCAAAAGCATTTCTCCTGCCTTCCGGAGTCACCTAGTGCAG | 8660 fluorescence intensity (a.u.)
ATATCTGCTTCTACGTCGTCTACGAAGCCGCCGAGACGTCCGGAGTCACCTAGTGCAG | 9320 fluorescence intensity (a.u.)
CTACATCTTCTCTCGCTATCTCTCTCTGTACTCTCTCTCTCGGAGTCACCTAGTGCAG | 11400 fluorescence intensity (a.u.)
TCTTGGTTACATGGTGGTTGGTGTTTCATTCTCTTGTTTTCGGAGTCACCTAGTGCAG | 10000 fluorescence intensity (a.u.)
CGCGAGACAATCTAGCCGTTCTTCATTTTTTTCGCTTTCCCGGAGTCACCTAGTGCAG | 9240 fluorescence intensity (a.u.)
GATTTTTAGTGAATATAATGAAATTTCATAGGGGAGGGGCCGGAGTCACCTAGTGCAG | 8930 fluorescence intensity (a.u.)
ACTTTTTATACGCAACTTTCATTGCATATATTTTACTTTTCGGAGTCACCTAGTGCAG | 9540 fluorescence intensity (a.u.)
TCCTTCTGTCACCATTCGATTCCCAAACTCTCGCCGCCGCCGGAGTCACCTAGTGCAG | 9140 fluorescence intensity (a.u.)
